Experimental data from PubChem BioAssay (NCATS).
Records with an inconclusive call do not appear. Activity calls are given as the source filed them. Calls follow the shape of the dose curve; as a rule, active = well fitted curve in the direction sought with a large enough effect; inconclusive = small, poorly fitted or top-dose-only effect, or another doubt; inactive = no such curve, though single readings can be large; an effect the other way counts as inactive or inconclusive.

Tests used:
[1] = qHTS of pediatric cancer cell lines to identify multiple opportunities for drug repurposing: Primary screen for SK-N-MC cells (AID 1347093);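 also: series mostly up to about 46 µM; plate controls were DMSO neutral control for no effect and bortezomib for full effect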
In short: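 Metabolically active cells were quantified by ATP-dependent luminescence (CellTiter-Glo, 15 min at room temperature) following 48 h treatment. Cells had been plated at 500-1,000 per well and settled for 5 h beforehand.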

[2] = qHTS of pediatric cancer cell lines to identify multiple opportunities for drug repurposing: Primary screen for BT-37 cells (AID 1347094);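 also: series mostly up to about 57 µM; plate controls were DMSO for no effect and bortezomib for full effect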
In short: (§1)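 Primary screen of approved and investigational compounds on cells in growth media at 37 degrees C, 5% CO2. MIPE set at 11-point and NPC set at 8-point dilutions; viability scored by ATP-based luminescence at 48 hours.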

[3] = qHTS of pediatric cancer cell lines to identify multiple opportunities for drug repurposing: Primary screen for NB-EBc1 cells (AID 1347095);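 also: plate controls were DMSO neutral control for no effect and bortezomib for full effect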
In short: as §1

[4] = qHTS of pediatric cancer cell lines to identify multiple opportunities for drug repurposing: Primary screen for U-2 OS cells (AID 1347096);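 also: plate controls were DMSO wells for no effect and bortezomib positive control wells for full effect; nearly all actives have a fitted effect of over 50% in size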
In short: (§2)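 Cells (500-1,000/well) in growth media were settled 5 h at 37 degrees C, then given compounds for 48 h. Viability was read as CellTiter-Glo luminescence. Primary runs used MIPE at 11 points (0.78 nM-46 µM) and NPC at 8 points (0.59 nM-46 µM); follow-ups used 11 points.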

[5] = qHTS of pediatric cancer cell lines to identify multiple opportunities for drug repurposing: Primary screen for Saos-2 cells (AID 1347097); also: % is scaled to controls: 0 for no effect and ±100 for the full control effect; nearly all actives have a fitted effect of over 40% in size
In short: as §1

[6] = qHTS of pediatric cancer cell lines to identify multiple opportunities for drug repurposing: Primary screen for SK-N-SH cells (AID 1347098);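 also: DMSO served as neutral control and bortezomib at 2.3 µM as positive control; % is scaled to controls: 0 for no effect and ±100 for the full control effect; nearly all actives have a fitted effect of over 65% in size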
In short: (§3)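 Cells (500-1,000/well) rested 5 h, then received compounds for 48 h; metabolically active cells were measured by CellTiter-Glo luminescence. Final concentrations spanned up to 46 µM (MIPE, 11-point) or 0.59 nM-46 µM (NPC, 8-point) in primary screens, 11-point in follow-ups.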

[7] = qHTS of pediatric cancer cell lines to identify multiple opportunities for drug repurposing: Primary screen for NB1643 cells (AID 1347099);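 also: plate controls were DMSO neutral control for no effect and bortezomib positive control for full effect; nearly all actives have a fitted effect of over 50% in size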
In short: as §1

[8] = qHTS of pediatric cancer cell lines to identify multiple opportunities for drug repurposing: Primary screen for BT-12 cells (AID 1347101);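 also: plate controls were DMSO for no effect and bortezomib positive control for full effect; nearly all actives have a fitted effect of over 25% in size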
In short: as §3

[9] = qHTS of pediatric cancer cell lines to identify multiple opportunities for drug repurposing: Primary screen for Rh18 cells (AID 1347102); also: % is scaled to controls: 0 for no effect and ±100 for the full control effect; nearly all actives have a fitted effect of over 65% in size
In short: as §2

[10] = qHTS of pediatric cancer cell lines to identify multiple opportunities for drug repurposing: Primary screen for LAN-5 cells (AID 1347100);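 also: plate controls were DMSO neutral control for no effect and bortezomib positive control for full effect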
In short: as §2

C[C@@H]1CCN(C(=O)[C@H](CCCN=C(N)N)NS(=O)(=O)c2cccc3c2NC[C@H](C)C3)[C@@H](C(=O)O)C1
inactive: Potency [1] | Potency [2] | Potency [3] | Potency [4] | Potency [5] | Potency [6] | Potency [7] | Potency [8]

COc1ccc(S(=O)(=O)Nc2nnc(CC(C)C)s2)cc1
inactive: Potency [1] | Potency [2] | Potency [3] | Potency [4] | Potency [5] | Potency [6] | Potency [7] | Potency [8] | Potency [9]

O=c1[nH]cnc2c1ncn2[C@@H]1O[C@H](CO)[C@@H](O)[C@H]1O
inactive: Potency [1] | Potency [2] | Potency [3] | Potency [4] | Potency [5] | Potency [7] | Potency [10] | Potency [8]

CN(C)CC[C@@H](c1ccc(Cl)cc1)c1ccccn1
inactive: Potency [1] | Potency [2] | Potency [3] | Potency [4] | Potency [5] | Potency [7] | Potency [10] | Potency [8] | Potency [9]

CC1(C)[C@@H]2CC[C@@]1(C)C(=O)C2
inactive: Potency [1] | Potency [2] | Potency [3] | Potency [4] | Potency [5] | Potency [7] | Potency [10] | Potency [8] | Potency [9]

CC1=C(C/C=C(\C)CCC[C@H](C)CCC[C@H](C)CCCC(C)C)C(=O)c2ccccc2C1=O
inactive: Potency [1] | Potency [2] | Potency [3] | Potency [4] | Potency [5] | Potency [7] | Potency [10] | Potency [8] | Potency [9]

CCCCC(CC)COC(=O)c1ccccc1O (configuration not stated)
inactive: Potency [1] | Potency [2] | Potency [3] | Potency [4] | Potency [5] | Potency [7] | Potency [10] | Potency [8] | Potency [9]

Oc1ccc(C(O)CNCCCCCCNCC(O)c2ccc(O)c(O)c2)cc1O (configuration not stated)
inactive: Potency [1] | Potency [2] | Potency [3] | Potency [4] | Potency [5] | Potency [6] | Potency [7] | Potency [8] | Potency [9]

O=C(O)c1ccccn1
inactive: Potency [1] | Potency [2] | Potency [3] | Potency [4] | Potency [5] | Potency [7] | Potency [8]

O=S(=O)(O)c1cc(I)c(O)c2ncccc12
inactive: Potency [1] | Potency [2] | Potency [3] | Potency [4] | Potency [6] | Potency [7] | Potency [8] | Potency [9]

Cn1cc[nH]c1=S
inactive: Potency [1] | Potency [2] | Potency [3] | Potency [4] | Potency [6] | Potency [7] | Potency [8] | Potency [9]

CC(COc1ccccc1)NC(C)C(O)c1ccc(O)cc1 (configuration not stated)
inactive: Potency [1] | Potency [2] | Potency [3] | Potency [4] | Potency [7] | Potency [10] | Potency [8] | Potency [9]

CCC(=O)c1ccc(O)cc1
inactive: Potency [1] | Potency [2] | Potency [3] | Potency [4] | Potency [5] | Potency [7] | Potency [8] | Potency [9]

O=C(O)[C@@H]1CSCN1
inactive: Potency [1] | Potency [2] | Potency [3] | Potency [4] | Potency [6] | Potency [7] | Potency [8] | Potency [9]

CN(C)CCOC(C)(c1ccccc1)c1ccccn1 (configuration not stated)
inactive: Potency [1] | Potency [2] | Potency [3] | Potency [4] | Potency [6] | Potency [7] | Potency [10] | Potency [8]

O=C(O)Cc1sc(-c2ccccc2)nc1-c1ccc(Cl)cc1
inactive: Potency [1] | Potency [2] | Potency [3] | Potency [4] | Potency [6] | Potency [7] | Potency [10] | Potency [8] | Potency [9]

COc1ccc2cc1Oc1cc3c(cc1OC)CC[N+](C)(C)[C@H]3Cc1ccc(cc1)Oc1c(OC)c(OC)cc3c1[C@@H](C2)[N+](C)(C)CC3
inactive: Potency [1] | Potency [2] | Potency [3] | Potency [4] | Potency [6] | Potency [7] | Potency [10] | Potency [8] | Potency [9]

CC1(C)Oc2ccc(C#N)cc2[C@@H](N2CCCC2=O)[C@@H]1O
inactive: Potency [1] | Potency [2] | Potency [3] | Potency [4] | Potency [6] | Potency [7] | Potency [10] | Potency [8] | Potency [9]

CC1=C(CC(=O)O)c2cc(F)ccc2/C1=C\c1ccc(S(C)(=O)=O)cc1
inactive: Potency [1] | Potency [2] | Potency [3] | Potency [4] | Potency [7] | Potency [10] | Potency [8] | Potency [9]

CC1(C)OC(=O)NC1=O
inactive: Potency [1] | Potency [2] | Potency [3] | Potency [4] | Potency [7] | Potency [10] | Potency [8] | Potency [9]

C[C@@H]1CN(c2c(F)c(F)c3c(=O)c(C(=O)O)cn(C4CC4)c3c2F)C[C@H](C)N1
inactive: Potency [1] | Potency [2] | Potency [3] | Potency [4] | Potency [6] | Potency [7] | Potency [10] | Potency [8] | Potency [9]

NS(=O)(=O)c1cc2c(cc1C(F)(F)F)NC(Cc1ccccc1)NS2(=O)=O (configuration not stated)
inactive: Potency [1] | Potency [2] | Potency [3] | Potency [4] | Potency [7] | Potency [10] | Potency [8] | Potency [9]

CC[C@@]1(c2ccccc2)NC(=O)N(C)C1=O
inactive: Potency [1] | Potency [2] | Potency [3] | Potency [4] | Potency [7] | Potency [10] | Potency [8]

O=C(O)CC(O)C(=O)O (configuration not stated)
inactive: Potency [1] | Potency [2] | Potency [3] | Potency [4] | Potency [6] | Potency [7] | Potency [8] | Potency [9]

CCCc1c(OCCCCc2nn[nH]n2)ccc(C(C)=O)c1O
inactive: Potency [1] | Potency [2] | Potency [3] | Potency [4] | Potency [6] | Potency [7] | Potency [8] | Potency [9]

NC(N)=NCCC[C@H](N)C(=O)O
inactive: activity change, negative = cytotoxic [1] -27.1% [at 4.84 µM] | activity change, negative = cytotoxic [2] 4.21% [at 6.03 µM] | activity change, negative = cytotoxic [3] 12% [at 4.84 µM] | activity change, negative = cytotoxic [4] 2.69% [at 4.84 µM] | activity change, negative = cytotoxic [6] -0.158% [at 6 µM] | activity change, negative = cytotoxic [7] 7.96% [at 4.84 µM] | activity change, negative = cytotoxic [10] 8.53% [at 4.84 µM] | activity change, negative = cytotoxic [8] 1.23% [at 6.03 µM] | activity change, negative = cytotoxic [9] 15.1% [at 4.84 µM]
